Among the data in PubChem BioAssay (NCI) are growth values, retold here.

The panel holds about 83,000 compounds, 20% with a hit somewhere; the sample as a whole holds those more often.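 48-hour exposure, single concentration, 96-well plates; percent growth endpoint where 0 means no net growth. Active: below 10.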 Unmarked numbers belong to inactive results. Activity calls are given as the source filed them.

Among the test systems are NCI-H23 lung; NCI-H226 lung; NCI-H322M lung; HOP-62 NSCLC; NCI-H460 lung; HOP-92 NSCLC; NCI-H522 lung; A549/ATCC NSCLC; 786-0 renal; COLO 205 colon.
What all share (experiment): NCI-60 one-dose screen, 48 h (100 = growth as untreated, 0 = no growth, -100 = all killed)
Details in all cases: 10 µM unless noted

As for `CC/C=C\C[C@H](O)C/C=C1/C(=O)C=C[C@@H]1C/C=C\CCCC(=O)O`, the growth is 79.9% with NCI-H23 lung; 83.1% in the test on NCI-H226 lung; 85.6% with NCI-H322M lung; 96.9% in the test on HOP-62 NSCLC; 64.8% in the test on NCI-H460 lung; 75.2% in the test with HOP-92 NSCLC. The growth in the test with NCI-H522 lung was -10.7% (active); in the test on A549/ATCC NSCLC it was 75.9%; with 786-0 renal, 68.5%; with COLO 205 colon it was 65.4%.
For the molecule `CCOC(=O)C#Cc1c(C(=O)OCC)nnn1Cc1ccc(C(F)(F)F)cc1`, the growth in the test with NCI-H23 lung was 97.9%; with NCI-H226 lung, 71.9%; in the test with NCI-H322M lung, 93.4%; with HOP-62 NSCLC, 103%; with NCI-H460 lung it was 95.8%; in the test on HOP-92 NSCLC, 65.5%. Also, the growth is -15.1% (active) in the test on NCI-H522 lung, 95.8% with A549/ATCC NSCLC, 43.6% with 786-0 renal and 17.2% with COLO 205 colon.
Take `COc1ccc(CCN(CC(=O)N(CC(N)=O)C2CCC[C@@H]2OCc2ccccc2)C(=O)CN(C(=O)CN(CCc2ccc(Cl)cc2)C(=O)CN(C(=O)CN(C)Cc2ccccc2F)[C@H](C)C2CCCCC2)[C@H](C)C2CCCCC2)cc1OC` (stereo not given in full): the growth is 31.9% in the test with NCI-H23 lung; 53.5% in the test with NCI-H226 lung; 40.6% in the test with NCI-H322M lung; 41.8% with HOP-62 NSCLC; 28.3% in the test on NCI-H460 lung; 10.3% in the test on HOP-92 NSCLC. The growth in the test on NCI-H522 lung is 24.5%; with A549/ATCC NSCLC, 23.4%; in the test with 786-0 renal it was 44%; in the test on COLO 205 colon, -17.4% (active).
For `CC(=O)Oc1ccc(OC(C)=O)c2ccccc12`, the growth in the test with NCI-H23 lung was 95.6%; in the test with NCI-H226 lung, 74.9%; in the test on NCI-H322M lung it was 106%; in the test on HOP-62 NSCLC it was 90.2%; with NCI-H460 lung it was 107%; with HOP-92 NSCLC it was -88.6% (active). For the same molecule, the growth in the test on NCI-H522 lung is 61.6%; with A549/ATCC NSCLC, 98.7%; in the test with 786-0 renal, 107%; in the test on COLO 205 colon, 112%.
Turning to `COc1cccc(NCc2nnc(Nc3ccc(Cl)cc3)c3ccccc23)c1`, the growth in the test with NCI-H23 lung is 2.05% (active); in the test with NCI-H226 lung, -22.9% (active); with NCI-H322M lung, 3.32% (active); in the test on HOP-62 NSCLC it was -17.1% (active); with NCI-H460 lung, 0.101% (active); in the test on HOP-92 NSCLC, -32.8% (active). In addition, the growth is -43.8% (active) in the test on NCI-H522 lung, 2.56% (active) in the test with A549/ATCC NSCLC, -5.76% (active) in the test with 786-0 renal and -22.2% (active) with COLO 205 colon.
For `O=C(NC(Cc1nnc2n(Cc3ccccc3)c(=O)c3c4c(sc3n12)CCCC4)c1ccccc1)c1ccccc1` (stereo not given), the growth with NCI-H23 lung was 90.9%; with NCI-H226 lung it was 113%; in the test with NCI-H322M lung, 93.3%; in the test on HOP-62 NSCLC, 71.1%; with NCI-H460 lung it was 94.4%; in the test on HOP-92 NSCLC, 74.6%. Also, the growth is 94.8% in the test on NCI-H522 lung, 90.4% in the test on A549/ATCC NSCLC, 81% in the test on 786-0 renal and 107% in the test with COLO 205 colon.
On to `C[C@H](CCCC(=O)NCC#CCN1CCN(C)CC1)[C@H]1CC[C@H]2[C@@H]3CC[C@@H]4CC(=O)CC[C@]4(C)[C@H]3CC[C@]12C`, for which the growth is 87.7% with NCI-H23 lung; 103% in the test with NCI-H226 lung; 97.7% in the test with NCI-H322M lung; 96.2% in the test on HOP-62 NSCLC; 96% in the test with NCI-H460 lung; 73.7% with HOP-92 NSCLC. The growth is 102% in the test on NCI-H522 lung, 95.7% with A549/ATCC NSCLC, 97% with 786-0 renal and 95.1% with COLO 205 colon.
Turning to `Nc1[nH]c(=S)nc2oc(-c3ccccc3)c(-c3ccccc3)c12`, the growth with NCI-H23 lung is 94.5%; with NCI-H226 lung, 107%; in the test on NCI-H322M lung, 105%; in the test with HOP-62 NSCLC, 86.6%; with NCI-H460 lung, 113%; in the test with HOP-92 NSCLC, 102%. The growth was 94.8% with NCI-H522 lung, 98.1% in the test on A549/ATCC NSCLC, 103% in the test on 786-0 renal and 121% in the test with COLO 205 colon.
With `CN(Cc1cnc2nc(N)nc(N)c2n1)c1ccc(C(=O)NC(CCC(=O)O)C(=O)O)cc1Br` (stereo not given), the growth with NCI-H23 lung was 31.3%; in the test with NCI-H226 lung, 48.4%; with NCI-H322M lung, 69.6%; in the test on HOP-62 NSCLC it was 33.5%; in the test on NCI-H460 lung, 16.7%; in the test with HOP-92 NSCLC, 59.6%. Also, the growth in the test on NCI-H522 lung is 43.8%; in the test on A549/ATCC NSCLC, 26%; in the test with 786-0 renal, 15.8%; in the test with COLO 205 colon it was 36.3%.
Consider `C#CC#CC#CC#CC#CC#CC#CC#CC[C@@H]1OC[C@@H](COC(=O)O[C@@H](C(=O)O[C@H]2C[C@@]3(O)[C@@H](OC(=O)c4ccccc4)[C@@H]4[C@]5(OC(C)=O)CO[C@@H]5C[C@H](O)[C@@]4(C)C(=O)[C@H](OC(C)=O)C(=C2C)C3(C)C)[C@@H](NC(=O)c2ccccc2)c2ccccc2)O1`, for which the growth is 27.1% in the test with NCI-H23 lung; 32.3% with NCI-H226 lung; 23.5% in the test with NCI-H322M lung; 95.2% in the test on HOP-62 NSCLC; 99.7% in the test on NCI-H460 lung; 42.9% with HOP-92 NSCLC. Besides, the growth was 92.4% in the test on NCI-H522 lung, 94.7% in the test on A549/ATCC NSCLC, 16.3% with 786-0 renal and 108% in the test with COLO 205 colon.
With `CN(C)CCCNC(=O)c1cncnc1Nc1ccc(OCc2cccc(F)c2)c(Cl)c1`, the growth in the test on NCI-H23 lung was 61.5%; in the test with NCI-H226 lung it was 89%; in the test on NCI-H322M lung, 4.56% (active); with HOP-62 NSCLC it was -56% (active); in the test on NCI-H460 lung, -75.1% (active); in the test on HOP-92 NSCLC it was 24.6%. Further, the growth was -60.4% (active) in the test on NCI-H522 lung, -58% (active) in the test on A549/ATCC NSCLC, -78.7% (active) in the test on 786-0 renal and -71.3% (active) in the test on COLO 205 colon.
With `NC1=Nc2cc(OCCCCN3Cc4ccccc4C3)c(OCC3CC3)cc2C12CCCC2`, the growth in the test on NCI-H23 lung was 66.9%; in the test on NCI-H226 lung it was 37.7%; with NCI-H322M lung it was 75.7%; with HOP-62 NSCLC it was 73.2%; in the test with NCI-H460 lung it was 23.2%; in the test with HOP-92 NSCLC, 29.4%. For the same molecule, the growth with NCI-H522 lung was 67.3%; in the test with A549/ATCC NSCLC, 67.5%; with 786-0 renal, 56.2%; in the test on COLO 205 colon it was -74.5% (active).
